PubChem BioAssay AID504766 (The Scripps Research Institute Molecular Screening Center, 2011)
Screen size: about 340,000 compounds; about 3,400 (1%) were called active.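 Rule for the calls: active = inhibition above the mean over all tested compounds plus 3 SD (cut at about 4.2% in these data); inactive = the rest.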 This excerpt belongs to a sample that is enriched for actives.

Target: Nuclear receptor subfamily 0 group B member 1 (Homo sapiens) (UniProt P51843)
Assay: DAX1 (NR0B1) inhibitors, primary screen, cell-based, HEK293, Gal4-DAX1, luciferase luminescence (AID 504766);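 note: 0% = DAX1-transfected cells with DMSO and 100% = empty-vector control cells with DMSO; inhibition shows as a rise in luminescence from relieved DAX1 repression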
Details: HEK293 Gal4-DAX1 luciferase reporter, at 6.75 µM, stronger effect = higher value

Sequence of Nuclear receptor subfamily 0 group B member 1 (Homo sapiens) (P51843 207-470 limits assumed): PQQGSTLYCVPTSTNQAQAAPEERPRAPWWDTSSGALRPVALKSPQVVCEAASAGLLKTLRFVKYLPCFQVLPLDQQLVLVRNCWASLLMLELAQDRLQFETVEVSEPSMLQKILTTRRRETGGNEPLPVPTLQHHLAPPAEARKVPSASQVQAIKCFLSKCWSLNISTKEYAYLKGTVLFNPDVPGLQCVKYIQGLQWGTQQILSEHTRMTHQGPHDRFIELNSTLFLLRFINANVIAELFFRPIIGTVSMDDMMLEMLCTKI

Row | Compound | inhibition
1 | Cc1ccc(-c2ccc(CN3C(C(C)C)C(=O)N(Cc4cn(CCC5OCCCO5)nn4)CCS3(=O)=O)cc2)cc1 (stereo not given) | -0.79% (inactive)
2 | COC(=O)[C@H]1C[C@H](OC(=O)NCc2ccccc2)[C@@]2(O)CN(S(=O)(=O)c3ccc(C)cc3)CC2[C@H]1C(=O)OC (stereo not given in full) | 0.61% (inactive)
3 | CC1(C)CC(=O)NC=C(c2ccccc2)C1 | -0.26% (inactive)
4 | COc1ccc(NC(=S)NCCNC(C)=O)cc1 | 4.78% (active)
5 | O=C(c1ccc(F)cc1)n1cc(C(=S)N2CCOCC2)c2ccccc21 | 1.01% (inactive)
6 | Nc1ccc(C(=O)Nc2ccccc2N)cc1 | 22.7% (active)
7 | COc1cc(OC)c(C(=O)NC2CC(C)(C)NC(C)(C)C2)cc1OC | 0.81% (inactive)
8 | Cc1cccc(OCC(=O)Nc2ccccc2F)c1 | 5.58% (active)
9 | Cc1ccccc1Nc1nc(N)nc(CSc2ccccc2)n1 | 3.71% (inactive)
10 | Cc1cccc(OCC(=O)Nc2ccc(C(=O)O)cc2NC(=O)COc2cccc(C)c2)c1 | 0.91% (inactive)
11 | Cc1ccc(CN(C)C[C@@H]2OCc3cnnn3CCCC(=O)N([C@@H](C)CO)C[C@H]2C)cc1 | 0.34% (inactive)
12 | O=S(=O)(c1ccc(NC(=S)NN=C(C2CC2)C2CC2)cc1)N1CCOCC1 | -0.03% (inactive)
13 | COc1ccc(-c2nnc(SC(C)C#N)o2)cc1 (stereo not given) | 4.68% (active)
14 | N#CCCN(C(=S)Nc1ccc(Cl)c(Cl)c1)C1CCCCC1 | -0.53% (inactive)
15 | Cc1nc(-c2ccccc2)sc1C(=O)/C=C/N(C)C | 3.31% (inactive)
16 | COC(=O)C1C(=O)c2c([nH]c(C(=O)OCCSC)c2C)CC1C (stereo not given) | 5.56% (active)
17 | COc1cc2nnn(-c3ccncc3)c2cc1OC | 1.02% (inactive)
18 | COc1ccc(N2CCN(C(=O)C3CCN(S(=O)(=O)c4ccc(C)cc4)CC3)CC2)cc1 | 7.45% (active)
19 | CCCCCC(=O)N1C[C@H](O)[C@@H](n2cc(COC(=O)c3ccccc3)nn2)C[C@@H]1c1ccc(C)cc1 | 0.45% (inactive)
20 | O=C(CSc1nnc(SCc2ccc(F)cc2)s1)Nc1ccc(C(=O)O)cc1 | -0.63% (inactive)
21 | CN1CCN(/N=C/c2ccc(C#N)cc2)CC1 | 2.94% (inactive)
22 | O=C(N/N=C/c1ccc([N+](=O)[O-])cc1)c1c[nH]c2ccccc12 | 5.39% (active)
23 | N#CC1=C(N)Oc2cc(N)ccc2C1c1ccccc1 (stereo not given) | 0.38% (inactive)

Row | Compound | inhibition
24 | C#Cc1cc(N2CCN(C(=O)c3ccoc3)CC2)n2nc(-c3cccc(Cl)c3)cc2n1 | -0.19% (inactive)
25 | O[C@H]1CN(Cc2cccs2)[C@@H](c2ccc(Cl)cc2)C[C@@H]1n1cc(C2CC2)nn1 | 0.8% (inactive)
26 | CCN(CC)S(=O)(=O)N1CCC(C(=O)NC(C)CCc2ccccc2)CC1 (stereo not given) | 0.09% (inactive)
27 | COc1cccc(OCC(=O)NCCS(=O)(=O)N2CCN(c3ccccc3)CC2)c1 | 0.69% (inactive)
28 | NC1=CC(=O)C(=O)c2cccnc21 | -3.86% (inactive)
29 | O=C(Nc1ccc2ccccc2c1)/C(=C\c1ccc2c(c1)OCO2)NC(=O)c1ccco1 | -1.35% (inactive)
30 | C(=N\Nc1ccc2ccccc2n1)/c1ccc2c(c1)OCO2 | -2.05% (inactive)
31 | CC1(C)CC(=O)C/C(=N\NC(=O)c2cccs2)C1 | -0.39% (inactive)
32 | CCOC(=O)c1c(C)[nH]c(C)c1C(=O)COC(=O)/C=C/c1cccc([N+](=O)[O-])c1 | 0.45% (inactive)
33 | Brc1ccc(C2CC(c3ccccc3)=Nc3ccccc3N2)cc1 (stereo not given) | 4.28% (active)
34 | COc1ccc(NC(=O)C(C)SCc2ccccc2)cc1 (stereo not given) | 6.52% (active)
35 | CC1CCCC(NC(=O)COC(=O)c2ccccc2C(=O)N(C)C2CCCCC2)C1C (stereo not given) | -0.71% (inactive)
36 | Cc1ccc(Cc2c(-c3ccccc3)nc3ccc(Cl)cn23)cc1 | -0.15% (inactive)
37 | CC1=C(C(=O)N(C)C)CC(CC(=O)NCCc2ccccn2)C(=O)N1CCC1=CCCCC1 (stereo not given) | 1.44% (inactive)
38 | CC1(C)CN(CCc2ccccc2)C(=O)[C@H]1CC(=O)Nc1ccc(Br)cc1 | 0.23% (inactive)
39 | S=C1NC(c2ccccc2)=NCN1c1ccc(Br)cc1 | -1.46% (inactive)
40 | COc1cc2c(=O)n(C)c3ccccc3c2cc1OC | 0.78% (inactive)
41 | O=c1[nH]c2ccccc2n1C1CCN(CCOc2ccccc2)CC1 | -1.06% (inactive)
42 | COc1ccc(NC(=S)NCC2CCN(c3ccc(OC)cc3)C2)cc1 (stereo not given) | 0.86% (inactive)
43 | N#CC1(Nc2ccc3c4c(cccc24)CC3)CCCCC1 | -0.16% (inactive)
44 | CCc1cccc(CC)c1N1C(=O)CC(Sc2ccccc2N)C1=O (stereo not given) | 2.47% (inactive)
45 | Cc1cccc(NC(=O)CN2C(=O)CNC2=O)c1 | 1.34% (inactive)
46 | COc1cccc(OC)c1C(=O)NC(=S)Nc1ccc(N2CCOCC2)c(Cl)c1 | 0.83% (inactive)

Row | Compound | inhibition
47 | Cc1cc(C)n(-c2ccc3nncn3n2)n1 | 0.66% (inactive)
48 | CCCCOC(=O)c1[nH]c(C)c(C(=O)OC)c1C | 2.23% (inactive)
49 | O=C(c1ccncc1)N1CCN(S(=O)(=O)c2cccc([N+](=O)[O-])c2)CC1 | 0.88% (inactive)
50 | CCN(CC)C(=O)C(=O)Nc1cccc(Br)c1 | 1.59% (inactive)
51 | Cc1c(NC(=O)CSCc2ccccc2)cccc1C(=O)O | 0.3% (inactive)
52 | N#CCSc1ccccc1NC(=O)CN1C(=O)NC(CCc2ccccc2)C1=O (stereo not given) | 2.57% (inactive)
53 | O=C(Nc1sc2c(c1C(=O)O)CCC2)c1ccccc1F | 0.36% (inactive)
54 | CCOC(=O)c1c(NC(=S)SC)sc(C(=O)N2CCc3ccccc3C2)c1C | 0.87% (inactive)
55 | COc1ccc(/C=C(/NC(=O)c2ccco2)C(=O)Nc2ccc(C(C)=O)cc2)cc1 | 4.81% (active)
56 | N#Cc1ccccc1NC(=O)c1ccc2c(c1)OCO2 | 2.82% (inactive)
57 | CCCCCCn1c(=O)n2n(c1=O)C[C@]1(OC(=O)NCc3ccc(OC)c(OC)c3)CN(S(=O)(=O)c3ccc(C)cc3)C[C@]1(O)C2 | -0.07% (inactive)
58 | Cc1cccc(/C(N)=N/OC(=O)c2ccccc2Cl)c1 | 4.97% (active)
59 | O=S(=O)(Nc1ccc(-n2cnnn2)cc1)c1ccc(Cl)cc1 | 0.55% (inactive)
60 | Cc1cc(Cl)ccc1C(=O)C1CCCN(C(=O)c2ccc3c(c2)OCO3)C1 (stereo not given) | 0.21% (inactive)
61 | CC1CCC2(CC1)NC(=O)N(CC(=O)NCc1ccco1)C2=O (stereo not given) | 3.52% (inactive)
62 | CCn1c(CNS(=O)(=O)c2ccc(Cl)cc2)n[nH]c1=S | 0.01% (inactive)
63 | COc1ccc(-n2nc(C(=O)NCC(=O)N3CCCCCC3)c3ccccc3c2=O)cc1Cl | -1.56% (inactive)
64 | COc1ccc(N)cc1NC(=O)CN1CCOCC1 | 1.8% (inactive)
65 | CCN1C(=O)[C@H]2[C@@H](c3ccccc3)N[C@]3(CCCN(Cc4ccc(C)cc4)C3=O)[C@H]2C1=O | 0.28% (inactive)
66 | Cc1cccc(S(=O)(=O)N(C)C[C@@H]2OCc3cnnn3CCCC(=O)N([C@H](C)CO)C[C@@H]2C)c1 | -0.51% (inactive)
67 | CCOC(=O)C(NC(C)=O)C(=O)Nc1ccc(OC)cc1 (stereo not given) | 1.97% (inactive)
68 | O=C(Nc1ccc(N2CCOCC2)cc1)c1ccc2c(c1)OCO2 | 1.98% (inactive)
69 | O=C(CNC(=O)N1CC(=O)Nc2ccccc21)Nc1ccc(Br)cc1F | 0.45% (inactive)

Row | Compound | inhibition
70 | CC1CC(=NNC(=O)C2COc3ccccc3O2)CC(C)(C)C1 (stereo not given) | 0.05% (inactive)
71 | COc1ccc2c(c1OC)C(=O)OC2Nc1nc(-c2ccccc2)cs1 (stereo not given) | 0.66% (inactive)
72 | O=C(c1ccco1)N1CCN(Cc2cccc(C(F)(F)F)c2)CC1 | 4.58% (active)
73 | COc1ccc(C(=O)OCC(=O)c2cc(C)n(CC3CCCO3)c2C)cc1[N+](=O)[O-] (stereo not given) | 0.28% (inactive)
74 | Cc1nc2c(ncn2-c2ccccc2)c(=O)n1NC(=O)CN1CCCC1 | 8.39% (active)
75 | O=C(CN1CCN(c2ccccc2F)CC1)c1ccc2c(c1)OCO2 | -0.06% (inactive)
76 | COc1ccc(-c2cnc3c(c2)C(=O)N([C@H](C)CO)C[C@@H](C)[C@H](CN(C)Cc2ccccc2)O3)cc1 | 1.69% (inactive)
77 | N#CCCN1CCN(S(=O)(=O)c2ccc(S(=O)(=O)NC3CCCCC3)cc2)CC1 | 4.67% (active)
78 | Cc1ccc(S(=O)(=O)N(CCc2ccccc2)c2ccc3c(c2)C2CC3CCN2C(=O)OCc2ccccc2)cc1 (stereo not given) | -0.92% (inactive)
79 | CNC(=S)N1N=C(c2ccccc2)CC1c1ccc(Br)cc1 (stereo not given) | 1.07% (inactive)
80 | CN(c1ccccc1)S(=O)(=O)c1ccc(C(=O)NCc2cccnc2)cc1 | -0.1% (inactive)
81 | CCN(C(=O)Nc1cccc2ccccc12)c1ccccc1 | 0.32% (inactive)
82 | CC(=O)Nc1cccc(C(=O)OCN2C(=O)c3ccccc3C2=O)c1 | 0.92% (inactive)
83 | Cc1ccc(S(=O)(=O)N2CCCCC2)cc1NC(=O)CCNC(=O)c1ccccc1Cl | 0.48% (inactive)
84 | OCCC1CN(Cc2ccccc2-c2ccco2)CCN1Cc1ccsc1 (stereo not given) | -0.73% (inactive)
85 | CN1CCN(c2nc(Nc3ccc(O)cc3)nc3ccccc23)CC1 | 0.71% (inactive)
86 | CCC(Oc1ccccc1)C(=O)OCC(=O)Nc1c(C)nn(-c2ccccc2)c1C (stereo not given) | 0.21% (inactive)
87 | Cc1ccnc(SC2CC(=O)N(c3ccccc3)C2=O)n1 (stereo not given) | 2.33% (inactive)
88 | COc1ccc(/C=C2/CCCc3ccccc3C2=O)cc1 | -1.11% (inactive)
89 | CCn1c(SCC(=O)Nc2ccc3c(c2)OCCO3)nnc1-c1ccncc1 | 6.79% (active)
90 | C[C@H](CO)N1C[C@H](C)[C@@H](CN(C)C(=O)c2cnccn2)Oc2ncc(Br)cc2C1=O | -0.09% (inactive)
